SMILES strings stand for the structures. Several values for one entry are separate records, joined by “and”; a condition that tells them apart may be missing. Equal values may be shown once. Values without a mark were called inactive. Inconclusive results are not listed. Activity calls are given as the source filed them. Unless noted, calls come from the whole dose curve; as a rule, active = well fitted curve in the direction sought with a large enough effect; inconclusive = small, poorly fitted or top-dose-only effect, or another doubt; inactive = no such curve, though single readings can be large; an effect the other way counts as inactive or inconclusive.

The nature of test [1]: SW1088 Cancer Cell Toxicity qHTS against the NCATS CANVASS Library (AID 1347350). Note: nearly all actives have a fitted effect of over 75% in size. Note: potency is the fitted concentration of half-maximal effect. The gist of the method:
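Toxicity is measured over 72 h of compound exposure at 37 degrees C under 5% CO2. Each well holds 1000 cells, pre-incubated for 4 hours before dosing across an 11-point range. CellTiter-Glo luminescence gives viability.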
On the technique in general: Quantitative high-throughput screening tests each substance at several concentrations.

The nature of test [2]: A2780 Cisplatin Sensitive Ovarian Cancer Cell Toxicity qHTS against the NCATS CANVASS Library (AID 1347353). Note: nearly all actives have a fitted effect of over 60% in size. Note: potency is the fitted concentration of half-maximal effect. The gist of the method:
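Cisplatin-sensitive A2780 ovarian cells (750/well) received compound in 11 concentrations, and were incubated 72 h at 37 °C. ATP content was measured by ATPLite luminescence; bortezomib served as control.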

Test [3] can be described thus: HEK-293 Cancer Cell Toxicity qHTS against the NCATS CANVASS Library (AID 1347355). Note: nearly all actives have a fitted effect of over 65% in size. Note: potency is the fitted concentration of half-maximal effect. The gist of the method: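 Toxicity was measured as CellTiter-Glo luminescence after 72 h exposure to an 11-point compound series. Compound was added to 1000 cells/well 4 h after seeding.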
Test [4] is described as follows: G06 Cancer Cell Toxicity qHTS against the NCATS CANVASS Library (AID 1347368). Note: nearly all actives have a fitted effect of over 60% in size. Note: potency is the fitted concentration of half-maximal effect. The method, boiled down:
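Viability measured by CellTiterGlo ATP luminescence after 72 hr at 37C, 5% CO2. Canine G06 glioma cells plated at 500/well. Compounds tested as 11-point qHTS titrations.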

Test [5] can be described thus: qHTS for activators of Nrf2/ARE signaling pathway screened against the NCATS CANVASS Library (AID 1347391). Note: nearly all actives have a fitted effect of over 60% in size. The gist of the method: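 Eleven-point qHTS, 16 h treatment of HepG2 cells carrying an ARE-driven beta-lactamase reporter; CCF4 ratio read (405 nm excitation, 460 and 530 nm emission), with CellTiter-Glo ATP luminescence for viability.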
The nature of test [6]: MCF7 Cancer Cell Toxicity qHTS against the NCATS CANVASS Library (AID 1347369). The gist of the method: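 MCF7 cells (500/well) were exposed 72 h at 37 °C to compounds in an 11-point series. Viability was read as ATP content by CellTiterGlo luminescence.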
The nature of test [7]: qHTS for ATAD5 Antagonist screened against the NCATS CANVASS Library (AID 1347370).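 Note: HEK293T cells carrying an ATAD5 luciferase reporter co-treated with 10 µM 5-fluorouridine; series mostly up to about 46 µM; nearly all actives have a fitted effect of over 65% in size.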 The gist of the method: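 Compounds (11-point) co-dosed with 10 µM 5-FUrd for 16 h at 37 °C onto HEK293T-ATAD5 luciferase reporter cells. Viability measured by CellTiter-Fluor fluorescence, then ATAD5 reporter signal by luminescence.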
Test [8] is described as follows: qHTS for Hypoxia signaling pathway (HIF-1) agonists against the NCATS CANVASS Library (AID 1347375). The gist of the method: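 Beta-lactamase reporter under HRE control in ME-180 cells; compounds (11-point qHTS series) added after 5 hrs plating, then 17 hrs at 37C. FRET substrate read after 2 hr; same-well CellTiter-Glo luminescence gave viability and normalization.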

A short description of test [9]: qHTS for inhibitors of Wild type Zika virus screened against the NCATS CANVASS Library (AID 1347396). Note: potency is the fitted concentration of half-maximal effect. The gist of the method:
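Luminescent CellTiter Glo read-out of virus-induced cytotoxicity, 72 h post-infection, in Vero 766 cells. Compounds were tested at 11 concentrations; uninfected, vehicle-treated wells defined 100% inhibition.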

Test [10] is described as follows: qHTS for inhibitors of Rabies Virus screened against the NCATS CANVASS Library (AID 1347402; calls by dose curve; note: series mostly up to about 46 µM).
Test [11] deals with Cytochrome P450 3A4 (Homo sapiens) (UniProt P08684). Description: qHTS Assay for Inhibitors and Substrates of Cytochrome P450 3A4 (AID 884). Note: nearly all actives have a fitted effect of over 50% in size. Note: potency is the fitted concentration of half-maximal effect. The method, boiled down:
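Luminescent readout of luciferin produced by CYP3A4 (20 nM) dealkylation of Luciferin-PPXE, 25 uM (its KM). NADPH-driven reaction ran 60 min at RT after 10 min compound preincubation; data scaled to 57 uM ketoconazole as 100% inhibition.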

Test [12] in a line: Stat Signaling Pathway (AID 446; active = well fitted curve in either direction with a large enough effect, not every such curve was filed as active;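 note: ME-180 cervical cancer cells given 40 pM IL-6 alongside compound; SIE-controlled beta-lactamase reporter measured as 460/530 nm FRET emission ratio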). The method, boiled down:
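FRET read-out (405 nm excitation, 460/530 nm emission) of a beta-lactamase reporter under a STAT-inducible element in ME-180 cervical carcinoma cells. Cells with compound receive 40 pM IL-6 for 5 h. Values are normalised to AC90 stimulation and AC90 JAK-inhibitor controls.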

Test [13] addresses Guanine nucleotide-binding protein G(i) subunit alpha-1 (Homo sapiens) (UniProt P63096). Kind of test: qHTS Assay for Inhibitors of RGS12 GoLoco Motif Activity (Green Fluorophore) (AID 879).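 Note: negative values mean loss of peptide binding seen as reduced polarization.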 The method, boiled down:
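A drop in FITC polarization marked displacement of the FITC-tagged RGS12 GoLoco peptide (10 nM) from Gαi1 (50 nM). Compounds were incubated 10 min at room temperature in Tris pH 7.5 buffer containing 150 mM NaCl, 0.1 mM GDP and 0.05% NP40; unlabeled peptide titration served as control.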

Test [14] addresses Pyruvate kinase (Leishmania mexicana) (UniProt Q27686). Kind of test: qHTS Validation Assay for Inhibitors of Leishmania Mexicana Pyruvate Kinase (AID 945). The method, boiled down: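 Substrate mix (0.5 mM PEP, 0.1 mM ADP, 7 mM MgCl2, 50 mM KCl, pH 7.2 imidazole) received compound by pin tool, then 0.2 nM LmPYK E451W. After 1 h at room temperature, PKLight was added and luminescence measured.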

Test [15] has as its target Alpha-galactosidase A (Homo sapiens) (UniProt P06280). Kind of test: Counterscreen for Glucocerebrosidase Inhibitors: qHTS Assay for Human alpha-Galactosidase at pH 4.5 (AID 992). The method, boiled down: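 Fluorogenic 1536-well qHTS at pH 4.5 (citrate, Tween-20): 2 nM enzyme, 80 uM 4-MU-alpha-galactoside, 20 min room temperature, NaOH/glycine stop. Titration 0.7 nM to 77 uM, data normalized to no-enzyme and full-activity controls, Hill-fitted AC50.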

Test [16] has as its target alpha-glucosidase (Oryza sativa, rice) (UniProt Q653V4). Description: Counterscreen for Glucocerebrosidase Inhibitors: qHTS Assay for Rice alpha-Glucosidase at pH 5.0 (AID 997). The gist of the method: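 Endpoint fluorogenic assay at pH 5.0: compounds (0.7 nM to 77 uM) titrated against 4 nM rice enzyme and 400 uM 4-MU-alpha-glucoside for 20 min at room temperature; NaOH/glycine stop, read ex 365/em 440 nm, Hill-fitted AC50.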
(Counterscreens check selectivity or assay interference.)

The target of test [17] is Cytochrome P450 2D6 (Homo sapiens) (UniProt P10635). Description: qHTS Assay for Inhibitors and Substrates of Cytochrome P450 2D6 (AID 891). Note: potency is the fitted concentration of half-maximal effect; nearly all actives have a fitted effect of over 60% in size. The gist of the method: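 Luminescent read-out of luciferin formed by 5 nM human CYP2D6 demethylating 30 uM Luciferin-ME EGE (Km level) over 60 min at room temperature after NADPH regeneration addition. Data normalized to full inhibition by 1.43 uM quinidine.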
Chain of Cytochrome P450 2D6 (Homo sapiens) (P10635 whole entry, looked up): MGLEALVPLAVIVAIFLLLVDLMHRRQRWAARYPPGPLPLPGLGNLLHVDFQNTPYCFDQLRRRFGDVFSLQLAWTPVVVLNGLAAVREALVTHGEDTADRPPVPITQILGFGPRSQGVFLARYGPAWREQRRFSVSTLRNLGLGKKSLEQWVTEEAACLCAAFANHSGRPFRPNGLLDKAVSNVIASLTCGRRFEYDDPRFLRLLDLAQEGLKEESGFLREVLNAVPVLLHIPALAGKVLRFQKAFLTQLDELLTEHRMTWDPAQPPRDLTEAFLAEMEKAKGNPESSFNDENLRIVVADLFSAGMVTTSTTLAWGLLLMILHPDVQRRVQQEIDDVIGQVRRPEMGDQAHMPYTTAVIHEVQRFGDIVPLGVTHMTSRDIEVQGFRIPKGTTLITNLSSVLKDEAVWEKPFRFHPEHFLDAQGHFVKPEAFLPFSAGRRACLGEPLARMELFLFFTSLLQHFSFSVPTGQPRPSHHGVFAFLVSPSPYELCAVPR

Chain of Cytochrome P450 3A4 (Homo sapiens) (P08684 whole entry, looked up): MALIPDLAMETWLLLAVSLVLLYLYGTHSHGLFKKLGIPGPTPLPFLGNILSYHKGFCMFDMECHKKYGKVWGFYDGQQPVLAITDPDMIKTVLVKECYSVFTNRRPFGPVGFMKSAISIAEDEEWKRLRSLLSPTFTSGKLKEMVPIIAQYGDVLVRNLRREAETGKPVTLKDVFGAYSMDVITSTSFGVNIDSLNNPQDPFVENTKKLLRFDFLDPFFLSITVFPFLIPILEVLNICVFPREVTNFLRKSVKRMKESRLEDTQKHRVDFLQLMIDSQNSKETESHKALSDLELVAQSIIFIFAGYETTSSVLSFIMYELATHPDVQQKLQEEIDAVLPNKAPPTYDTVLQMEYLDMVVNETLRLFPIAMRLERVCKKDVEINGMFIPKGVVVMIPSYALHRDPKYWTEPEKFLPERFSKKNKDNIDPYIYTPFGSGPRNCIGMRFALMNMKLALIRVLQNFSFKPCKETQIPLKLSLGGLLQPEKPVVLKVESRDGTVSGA
Chain of Guanine nucleotide-binding protein G(i) subunit alpha-1 (Homo sapiens) (P63096 whole entry, looked up): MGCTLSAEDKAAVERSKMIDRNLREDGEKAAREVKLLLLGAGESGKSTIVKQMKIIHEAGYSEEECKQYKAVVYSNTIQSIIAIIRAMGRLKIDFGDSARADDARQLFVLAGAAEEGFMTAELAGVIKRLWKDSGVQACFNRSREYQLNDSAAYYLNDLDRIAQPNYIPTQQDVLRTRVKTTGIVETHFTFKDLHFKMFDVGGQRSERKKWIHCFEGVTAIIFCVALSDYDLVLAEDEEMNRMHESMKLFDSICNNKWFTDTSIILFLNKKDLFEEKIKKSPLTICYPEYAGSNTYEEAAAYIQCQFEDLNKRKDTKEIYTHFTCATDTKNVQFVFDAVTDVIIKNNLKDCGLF
Chain of Alpha-galactosidase A (Homo sapiens) (P06280 whole entry, looked up): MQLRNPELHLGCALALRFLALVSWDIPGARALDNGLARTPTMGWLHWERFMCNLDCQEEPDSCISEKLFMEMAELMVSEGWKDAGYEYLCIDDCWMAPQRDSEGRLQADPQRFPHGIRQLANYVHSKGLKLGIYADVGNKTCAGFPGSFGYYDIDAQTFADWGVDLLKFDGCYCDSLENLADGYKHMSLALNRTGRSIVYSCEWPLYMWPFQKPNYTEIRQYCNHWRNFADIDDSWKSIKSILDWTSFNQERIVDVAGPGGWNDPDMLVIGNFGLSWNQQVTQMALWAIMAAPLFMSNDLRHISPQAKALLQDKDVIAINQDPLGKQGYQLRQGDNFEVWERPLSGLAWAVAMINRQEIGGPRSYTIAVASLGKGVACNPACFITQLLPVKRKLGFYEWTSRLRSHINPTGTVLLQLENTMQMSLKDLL
Chain of Pyruvate kinase (Leishmania mexicana) (Q27686 2-499 E452W): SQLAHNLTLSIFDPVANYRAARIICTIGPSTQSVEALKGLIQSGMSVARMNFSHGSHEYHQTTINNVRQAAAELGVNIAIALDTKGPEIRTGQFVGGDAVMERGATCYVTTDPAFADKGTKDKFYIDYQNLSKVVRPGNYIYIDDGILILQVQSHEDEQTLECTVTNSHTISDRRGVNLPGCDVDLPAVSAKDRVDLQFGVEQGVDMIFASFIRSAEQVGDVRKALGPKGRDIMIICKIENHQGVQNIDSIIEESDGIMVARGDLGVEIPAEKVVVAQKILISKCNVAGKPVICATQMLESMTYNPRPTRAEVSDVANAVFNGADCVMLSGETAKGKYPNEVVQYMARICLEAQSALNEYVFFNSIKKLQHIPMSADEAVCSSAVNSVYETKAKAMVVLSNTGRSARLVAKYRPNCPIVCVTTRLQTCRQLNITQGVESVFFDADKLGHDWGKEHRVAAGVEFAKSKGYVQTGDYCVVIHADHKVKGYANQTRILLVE

For the compound `O=C(c1ccccc1O)c1[nH]c(Cl)c(Cl)c1-n1c(C(=O)c2ccccc2O)cc(Cl)c1Cl`, the Potency in test [1] was 0.749 µM (active); in test [2], 3.72 µM (active); in [3] it was 4.18 µM (active); in [4], 5.9 µM (active). The Potency entry in test [5] is “inactive”.

For `CO[C@H](c1ccccc1)[C@H]1NC(=O)C(C)NC(=O)C(C[C@@H](C)CO)N(C)C(=O)[C@@H](C(O)c2cn(C(C)(C)C3CO3)c3ccccc23)NC(=O)C(C(C)C=C(C)C)NC(=O)C(CC(C)C)N(C)C(=O)C(C(C)C)NC1=O` (some centres not stated), the Potency entry in [1], in [2], in test [6], in test [7], in test [8] and in [5] was “inactive” in each case. The Potency result in test [9] was “inactive”. Also, the compound was classed as inactive in test [10].

On to `CCC[C@H]1CC[C@H]2[C@H](C)CCC[C@H]2N1`, for which the Potency entry in test [1], in test [2], in test [3], in test [4], in test [6] and in test [7] was “inactive” in each case. The Potency entry in test [8], in test [5] and in test [9] was “inactive” each time. Also, the result in test [10] was inactive.

Turning to `NC(=NCc1ccc(Cl)cc1)SCCCc1cnc[nH]1`, the Potency in test [11] is 1.58 µM (active).

As for `O=C(O)c1ccccc1-c1c2cc(Br)c(=O)cc-2oc2[c]([Hg])c(O)c(Br)cc12`, the Potency in test [11] is 25.1 µM (active).

With `CCCCC[C@@H]1OC(=O)[C@@H](C)N(C)C(=O)[C@H](CCCCC)OC(=O)C(C)N(C)C(=O)[C@H](CCCCC)OC(=O)[C@@H](C)N(C)C(=O)[C@H](CCCCC)OC(=O)C(C)N(C)C1=O` (some centres not stated), the Potency in test [1] is 6.68 µM (active); in test [2], 7.43 µM (active); in [3], 4.18 µM (active); in [4], 18.7 µM (active); in test [9] it was 11.7 µM (active). Moreover, the Potency entry in test [8] and in test [5] was “inactive” each time.

Regarding `CC1=CC2CC[C@@H]3[C@@H](C)C[C@H](C)[C@@H](C1)N23` (some centres not stated), the Potency result in test [1], in test [2], in test [3], in test [4], in [6] and in [7] was “inactive” in each case. Moreover, the Potency result in test [8], in [5] and in test [9] was “inactive” throughout. The compound was called inactive in test [10].

Regarding `O=C1CC[C@@]2(O)[C@H]3Cc4ccc(O)c5c4[C@@]2(CCN3CC2CC2)[C@@H]1O5`, the compound was classed as inactive in test [12], in test [13], in [14], in test [15] and in test [16].

Regarding `CNCCc1ccc(O)cc1`, the Potency entry in test [1], in test [2], in test [3], in test [4], in test [6] and in [7] was “inactive” throughout. The Potency entry in test [8], in test [5] and in test [9] was “inactive” each time. Besides, the compound was classed as inactive in [10].

Take `O=C1Nc2ccccc2C2(CCN(CCc3ccc(C(F)(F)F)cc3)CC2)O1`: in test [11], the Potency entry was “inactive”.

As for `Oc1ccc2c3c1O[C@H]1c4[nH]c5ccccc5c4C[C@]4(O)[C@H](C2)N(CC2CC2)CC[C@@]314`, the compound was called inactive in test [12], in [13], in test [14], in test [15] and in test [16]. In addition, the Potency in test [17] was 2.51 µM (active) and 631 nM (active).

In the case of `CC(=O)N[C@H]1CCN2CCC[C@H]12`, the Potency entry in test [1], in test [2], in test [3], in [4], in test [6] and in test [7] was “inactive” each time. Moreover, the Potency entry in test [8], in [5] and in [9] was “inactive” throughout. For the same compound, in test [10], the call was inactive.

For `CCCCCCC[n+]1ccc(-c2cc[n+](CCCCCCC)cc2)cc1`, the Potency in test [17] was 7.94 µM (active).

As to `Cc1c(C(=O)c2ccc3ccccc3c2)c2cccc3c2n1[C@H](CN1CCOCC1)CO3`, the Potency in test [11] is 7.94 µM (active).

Turning to `CN1[C@@H]2CC[C@H]1CC(OC(=O)N1Cc3ccccc3NC1=O)C2` (some centres not stated), the Potency result in test [11] was “inactive”.

Consider `CC[N@@+]1([O-])C[C@]2(C)CC[C@@H](O)[C@@]34C5C[C@H]6CC[C@@]5(C(C[C@H]23)C41)[C@H](O)[C@@]6(O)CO` (some centres not stated), for which the Potency result in test [1], in test [2], in [3], in test [4], in [6] and in test [7] was “inactive” in each case. Besides, the Potency entry in test [8], in test [5] and in test [9] was “inactive” throughout. In addition, in test [10], the compound was called inactive.

For the origin of these results see PubChem BioAssay (NCATS).
